Consider 40 compounds from PubChem BioAssay (NCI).

The structures appear in SMILES notation. The panel holds about 79,000 compounds, 15% with a hit somewhere; the sample as a whole holds those more often. A number with no mark means an inactive call. No stated cut-off is given here; in the data, active means growth inhibition above about 70%; inactive means the rest.

A short description of the first experiment: NCI Yeast Anticancer Drug Screen. Data for the sgs1 mgt1 strain (AID 161).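 Further: 0% = growth of cultures given vehicle only.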 Conditions: S. cerevisiae sgs1 mgt1 strain, at 50.0 µM, active compounds read high. In a few lines:
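Yeast cells carrying a defined DNA-repair defect were exposed to test compounds. Growth inhibition was measured relative to vehicle-treated controls.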
Consider `O=C(NCCCCCCNC(=O)NCc1ccco1)NCc1ccco1`, for which the growth inhibition is -28.1%.

With `c1ccc(COC(c2ccccc2)(c2ccccc2)c2ccccc2)cc1`, the growth inhibition is 10.4%.

Consider `O=S(=O)(O)C(c1ccccc1)C(O)c1ccccc1` (stereo not given), for which the growth inhibition was -14.4%.

Consider `Nc1nc(N)c2nc(-c3ccc(O)cc3)c(-c3ccc(O)cc3)nc2n1`, for which the growth inhibition is 0.15%.

`CCOCCC(=N)OCC`: the growth inhibition was 7.9%.

On to `CC(NC(=O)NCCCl)C1CC1` (stereo not given), for which the growth inhibition was -4.75%.

Consider `CC1OCC2CC3(O1)OC3C(COCC1OC3COC(C)OC4(C3)OC14)O2` (stereo not given), for which the growth inhibition was -3.45%.

Take `c1ccc(-c2cc(-c3ccncc3)c(-c3ccccc3)nn2)cc1`: the growth inhibition was 24%.

Take `NC(=O)NC(=O)OCCOC(=O)NC(N)=O`: the growth inhibition was -13.3%.

`NCc1cnccn1`: the growth inhibition was -4.65%.

Turning to `C=CCC(C(=C)C)(C(=O)OCC)C(=O)OCC`, the growth inhibition was -32.6%.

As to `O=C(O)C1CCC(C(=O)O)S1` (stereo not given), the growth inhibition was -0.85%.

With `Cc1ccc(NC(=O)Oc2ccc(C#N)cc2)cc1Cl`, the growth inhibition was 21.1%.

Take `CCC(=O)OC1(C(=O)OC)CCN(C)CC1`: the growth inhibition is -0.9%.

For `Cc1ccc(NC(=O)C(C)S)cc1` (stereo not given), the growth inhibition was 29.1%.

Turning to `Cc1ccc2cccc(OC(=O)Nc3cc(Cl)c(Cl)cc3Cl)c2n1`, the growth inhibition was 4.5%.

For `CCC(=O)C(C)C1(C(=O)OC)NC(=S)NC(=O)C1C#N` (stereo not given), the growth inhibition was -15.8%.

`CCNC(=O)CCN(C(=O)O)S(=O)(=O)c1ccc(NC(=O)c2ccccc2)cc1`: the growth inhibition was -2.55%.

With `Cc1cnc(-c2ccccc2)o1`, the growth inhibition was -4.8%.

Turning to `C=CCCCCCCCCC(=O)NCC1CCCCO1` (stereo not given), the growth inhibition is 67.6%.

On to `N#C/C(=C\c1ccc(C#N)cc1)C(=O)O`, for which the growth inhibition was -30%.

As to `CCOC(=O)C(NC(=O)Cc1ccccc1)C(=O)OCC`, the growth inhibition is -0.75%.

Take `Cc1ccc2c(c1)C(c1ccccc1)(c1ccccc1)OC2`: the growth inhibition was 9.45%.

With `N#CCCN(CCC#N)c1ccc(/C=C2\N=C(CN3C(=O)c4ccccc4C3=O)OC2=O)cc1`, the growth inhibition is 7.05%.

Turning to `c1ccnnc1`, the growth inhibition is 4.8%.

`CCc1ccc(O[Si](C)(C)C)cc1`: the growth inhibition is -15.6%.

In the case of `c1ccc(SCCP(CCP(c2ccccc2)c2ccccc2)c2ccccc2)cc1` (stereo not given), the growth inhibition is 14.3%.

Consider `C/C(N=NS(=O)(=O)c1ccc(C)cc1)=C1\C=CC=CN1O`, for which the growth inhibition is -6.9%.

For `Cc1c(C(=O)O)[nH]c(=O)[nH]c1=O`, the growth inhibition is 2.2%.

On to `COC(=O)c1sc(C(=O)OC)c2c1CSC2`, for which the growth inhibition is -18.4%.

Regarding `c1ccc(Cn2cccc2N=Nc2ccccc2)cc1`, the growth inhibition is 6.55%.

Regarding `O=COCCc1ccccc1`, the growth inhibition is 8.35%.

Turning to `O=C(O)CCc1ccc(NC(=O)CCl)cc1`, the growth inhibition was 17.3%.

Turning to `O=C(/C=C/c1ccccc1)NC1C=Nc2ccc(Cl)cc2NC1=O` (stereo not given), the growth inhibition is 38.5%.

In the case of `C/C=C/c1ccc(O)c(OC)c1`, the growth inhibition was 4.85%.

Take `O=C(O)/C(=C/c1ccccc1)c1ccccc1`: the growth inhibition is -30.3%.

As for `O/N=C1/CCCCc2ccccc21`, the growth inhibition is -21.2%.

Take `Cn1c(=O)c2c(nc(C(=N)SCC(=O)O)n2C)n(C)c1=O`: the growth inhibition was 15.8%.

With `Cc1nc2c(cc1C(=O)N/N=C/c1ccc([N+](=O)[O-])cc1)c(=O)n(C)c(=O)n2C`, the growth inhibition was -11.9%.

Consider `Cc1cccnc1C(=O)O.[Cu+2]`, for which the growth inhibition was -29.1%.

A further experiment can be described thus: NCI Yeast Anticancer Drug Screen. Data for the cln2 rad14 strain (AID 165).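 Further: 0% = growth equal to vehicle treated cultures.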 The following applies: S. cerevisiae cln2 rad14 strain, at 50.0 µM, active compounds read high. In a few lines: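 Growth inhibition, relative to vehicle-treated controls, is the read-out. The test organism is a yeast strain with defined genetic alterations, cln2 rad14.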
Consider `O=C(NCCCCCCNC(=O)NCc1ccco1)NCc1ccco1`, for which the growth inhibition was -15.7%.

As for `c1ccc(COC(c2ccccc2)(c2ccccc2)c2ccccc2)cc1`, the growth inhibition is -8.55%.

As for `O=S(=O)(O)C(c1ccccc1)C(O)c1ccccc1` (stereo not given), the growth inhibition is -25.2%.

Turning to `Nc1nc(N)c2nc(-c3ccc(O)cc3)c(-c3ccc(O)cc3)nc2n1`, the growth inhibition was 50.6%.

For the compound `CCOCCC(=N)OCC`, the growth inhibition was 9.45%.

Consider `CC(NC(=O)NCCCl)C1CC1` (stereo not given), for which the growth inhibition was -11.8%.

On to `CC1OCC2CC3(O1)OC3C(COCC1OC3COC(C)OC4(C3)OC14)O2` (stereo not given), for which the growth inhibition was -44.5%.

`c1ccc(-c2cc(-c3ccncc3)c(-c3ccccc3)nn2)cc1`: the growth inhibition is 22%.

On to `NC(=O)NC(=O)OCCOC(=O)NC(N)=O`, for which the growth inhibition is -16.7%.

As to `NCc1cnccn1`, the growth inhibition was 8.45%.

In the case of `C=CCC(C(=C)C)(C(=O)OCC)C(=O)OCC`, the growth inhibition is -6.8%.

Regarding `O=C(O)C1CCC(C(=O)O)S1` (stereo not given), the growth inhibition is -13.1%.

Take `Cc1ccc(NC(=O)Oc2ccc(C#N)cc2)cc1Cl`: the growth inhibition is 17.8%.

`CCC(=O)OC1(C(=O)OC)CCN(C)CC1`: the growth inhibition was 15.2%.

In the case of `Cc1ccc(NC(=O)C(C)S)cc1` (stereo not given), the growth inhibition is 38.6%.

As to `Cc1ccc2cccc(OC(=O)Nc3cc(Cl)c(Cl)cc3Cl)c2n1`, the growth inhibition was -4.8%.

As to `CCC(=O)C(C)C1(C(=O)OC)NC(=S)NC(=O)C1C#N` (stereo not given), the growth inhibition is -6.4%.

Regarding `CCNC(=O)CCN(C(=O)O)S(=O)(=O)c1ccc(NC(=O)c2ccccc2)cc1`, the growth inhibition is 0.25%.

Regarding `Cc1cnc(-c2ccccc2)o1`, the growth inhibition was 3.9%.

For the compound `C=CCCCCCCCCC(=O)NCC1CCCCO1` (stereo not given), the growth inhibition is -1.35%.

For `N#C/C(=C\c1ccc(C#N)cc1)C(=O)O`, the growth inhibition is 2.75%.

For `CCOC(=O)C(NC(=O)Cc1ccccc1)C(=O)OCC`, the growth inhibition is 10.8%.

Regarding `Cc1ccc2c(c1)C(c1ccccc1)(c1ccccc1)OC2`, the growth inhibition was -10.8%.

Take `N#CCCN(CCC#N)c1ccc(/C=C2\N=C(CN3C(=O)c4ccccc4C3=O)OC2=O)cc1`: the growth inhibition was 11.3%.

Regarding `c1ccnnc1`, the growth inhibition is -10.2%.

Regarding `CCc1ccc(O[Si](C)(C)C)cc1`, the growth inhibition is -25.4%.

Regarding `c1ccc(SCCP(CCP(c2ccccc2)c2ccccc2)c2ccccc2)cc1` (stereo not given), the growth inhibition was 22.4%.

For `C/C(N=NS(=O)(=O)c1ccc(C)cc1)=C1\C=CC=CN1O`, the growth inhibition is -1%.

On to `Cc1c(C(=O)O)[nH]c(=O)[nH]c1=O`, for which the growth inhibition is 11.5%.

In the case of `COC(=O)c1sc(C(=O)OC)c2c1CSC2`, the growth inhibition was 2.55%.

Take `c1ccc(Cn2cccc2N=Nc2ccccc2)cc1`: the growth inhibition was 6.8%.

Take `O=COCCc1ccccc1`: the growth inhibition was 5.4%.

On to `O=C(O)CCc1ccc(NC(=O)CCl)cc1`, for which the growth inhibition was 8.35%.

`O=C(/C=C/c1ccccc1)NC1C=Nc2ccc(Cl)cc2NC1=O` (stereo not given): the growth inhibition was 23%.

For `C/C=C/c1ccc(O)c(OC)c1`, the growth inhibition is -5.95%.

`O=C(O)/C(=C/c1ccccc1)c1ccccc1`: the growth inhibition is -23.1%.

As to `O/N=C1/CCCCc2ccccc21`, the growth inhibition was -29.7%.

As for `Cn1c(=O)c2c(nc(C(=N)SCC(=O)O)n2C)n(C)c1=O`, the growth inhibition is 55%.

With `Cc1nc2c(cc1C(=O)N/N=C/c1ccc([N+](=O)[O-])cc1)c(=O)n(C)c(=O)n2C`, the growth inhibition is -5.75%.

On to `Cc1cccnc1C(=O)O.[Cu+2]`, for which the growth inhibition is -45.2%.
